Results taken from PubChem BioAssay AID1159580 (chemical genetic matrix, 2015).
Among all 5,500 compounds or so, about 2,000 (36%) were called active. Inconclusive results (about 18%) are left out. Rule as the data show it: active = normalized growth mostly below about 0.91 (no sharp cut-off); inconclusive = no clear call, values can overlap the other calls; inactive = mostly above about 0.92. The list shows a part of the results.

Assay: chemical genetic growth profiling, strain panel (AID 1159580);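 also: tested at 20 µM; growth read once vehicle control cultures reached saturation at 30 °C; 1 = growth at the plate median or of vehicle wells; lower values mean less growth of the strain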
Details: growth OD

Measured: normalized growth

CC(C)(C)NCC(O)COc1cccc2c1C[C@H](O)[C@H](O)C2 (stereo not given in full)
inactive: S. cerevisiae deletion strains, locus YJR075W, strain HOC1, hits give low values 1 | S. cerevisiae deletion strains, locus YKL009W, strain mrt4, hits give low values 0.972 | S. cerevisiae deletion strains, locus YKL068W, hits give low values 0.986 | S. cerevisiae deletion strains, locus YKL085W, strain MDH1 (second series), hits give low values 0.99 | S. cerevisiae deletion strains, locus YKL085W, strain MDH1, hits give low values 0.99 | S. cerevisiae deletion strains, locus YKL160W, strain elf1, hits give low values 1.01 | S. cerevisiae deletion strains, locus YKL190W, strain CNB1, hits give low values 0.993 | S. cerevisiae deletion strains, locus YKR001C, strain vps1, hits give low values 1 | S. cerevisiae deletion strains, locus YKR026C, strain gcn3, hits give low values 1.01 | S. cerevisiae deletion strains, locus YKR091W, strain srl3, hits give low values 0.993 | S. cerevisiae deletion strains, locus YLL001W, strain dnm1, hits give low values 1.01 | S. cerevisiae deletion strains, locus YLL026W, hits give low values 1.01 | S. cerevisiae deletion strains, locus YLL041C, strain sdh2, hits give low values 1 | S. cerevisiae deletion strains, locus YLR027C, strain aat2, hits give low values 1 | S. cerevisiae deletion strains, locus YLR039C, strain RIC1, hits give low values 0.973 | S. cerevisiae deletion strains, locus YLR058C, strain SHM2, hits give low values 0.997 | S. cerevisiae deletion strains, locus YLR102C, strain apc9, hits give low values 0.992 | S. cerevisiae deletion strains, locus YLR113W, strain HOG1, hits give low values 1.05 | S. cerevisiae deletion strains, locus YLR221C, strain rsa3, hits give low values 1 | S. cerevisiae deletion strains, locus YLR258W, strain gsy2, hits give low values 0.998 | S. cerevisiae deletion strains, locus YLR262C, strain YPT6 (second series), hits give low values 1.01 | S. cerevisiae deletion strains, locus YLR262C, strain YPT6, hits give low values 0.928 | S. cerevisiae deletion strains, locus YLR268W, strain sec22, hits give low values 0.994 | S. cerevisiae deletion strains, locus YLR320W, strain mms22, hits give low values 1.02 | S. cerevisiae deletion strains, locus YLR330W, strain CHS5, hits give low values 0.986 | S. cerevisiae deletion strains, locus YLR342W, strain FKS1 (second series), hits give low values 0.993 | S. cerevisiae deletion strains, locus YLR342W, strain FKS1, hits give low values 1.01 | S. cerevisiae deletion strains, locus YLR357W, strain rsc2, hits give low values 1.01 | S. cerevisiae deletion strains, locus YLR370C, strain arc18, hits give low values 1.02 | S. cerevisiae deletion strains, locus YLR371W, strain rom2, hits give low values 0.994 | S. cerevisiae deletion strains, locus YLR384C, strain iki3, hits give low values 1.02 | S. cerevisiae deletion strains, locus YLR418C, strain cdc73, hits give low values 0.946 | S. cerevisiae deletion strains, locus YML016C, strain PPZ1, hits give low values 1 | S. cerevisiae deletion strains, locus YML032C, strain rad52, hits give low values 0.999 | S. cerevisiae deletion strains, locus YML120C, strain ndi1, hits give low values 1.01 | S. cerevisiae deletion strains, locus YML124C, strain tub3, hits give low values 0.995 | S. cerevisiae deletion strains, locus YMR058W, strain fet3, hits give low values 1.01 | S. cerevisiae deletion strains, locus YMR078C, strain ctf18, hits give low values 0.982 | S. cerevisiae deletion strains, locus YMR125W, strain sto1, hits give low values 1.01 | S. cerevisiae deletion strains, locus YMR129W, hits give low values 1.01 | S. cerevisiae deletion strains, locus YMR205C, strain PFK2, hits give low values 1.02 | S. cerevisiae deletion strains, locus YMR223W, strain ubp8, hits give low values 0.964 | S. cerevisiae deletion strains, locus YMR231W, strain pep5, hits give low values 0.998 | S. cerevisiae deletion strains, locus YMR263W, strain SAP30, hits give low values 1.02 | S. cerevisiae deletion strains, locus YMR307W, strain GAS1, hits give low values 0.959 | S. cerevisiae deletion strains, locus YNL067W, strain RPL9B, hits give low values 1.02 | S. cerevisiae deletion strains, locus YNL071W, strain lat1, hits give low values 0.999 | S. cerevisiae deletion strains, locus YNL128W, strain TEP1, hits give low values 0.988 | S. cerevisiae deletion strains, locus YNL183C, strain NPR1, hits give low values 1 | S. cerevisiae deletion strains, locus YNL209W, strain ssb2, hits give low values 0.994 | S. cerevisiae deletion strains, locus YNL233W, strain BNI4, hits give low values 1.04 | S. cerevisiae deletion strains, locus YNL248C, strain rpa49, hits give low values 1.01 | S. cerevisiae deletion strains, locus YNL250W, strain rad50, hits give low values 0.972 | S. cerevisiae deletion strains, locus YNL271C, strain bni1, hits give low values 0.988 | S. cerevisiae deletion strains, locus YNL298W, strain CLA4, hits give low values 0.983 | S. cerevisiae deletion strains, locus YNL307C, strain MCK1, hits give low values 0.986 | S. cerevisiae deletion strains, locus YNL322C, strain KRE1 (second series), hits give low values 1.01 | S. cerevisiae deletion strains, locus YNL322C, strain KRE1, hits give low values 0.992 | S. cerevisiae deletion strains, locus YNR049C, strain mso1, hits give low values 1.01 | S. cerevisiae deletion strains, locus YNR052C, strain pop2, hits give low values 0.989 | S. cerevisiae deletion strains, locus YOL006C, strain TOP1, hits give low values 1.05 | S. cerevisiae deletion strains, locus YOL012C, strain htz1 1.13 | S. cerevisiae deletion strains, locus YOL147C, strain pex11, hits give low values 0.992 | S. cerevisiae deletion strains, locus YOR001W, strain rrp6, hits give low values 1 | S. cerevisiae deletion strains, locus YOR061W, strain CKA2, hits give low values 1 | S. cerevisiae deletion strains, locus YOR069W, strain VPS5, hits give low values 0.999 | S. cerevisiae deletion strains, locus YOR070C, strain gyp1, hits give low values 1 | S. cerevisiae deletion strains, locus YOR080W, strain dia2, hits give low values 1.01 | S. cerevisiae deletion strains, locus YOR083W, strain WHI5, hits give low values 1 | S. cerevisiae deletion strains, locus YOR106W, strain vam3, hits give low values 1.02 | S. cerevisiae deletion strains, locus YOR136W, strain idh2, hits give low values 0.994 | S. cerevisiae deletion strains, locus YOR144C, strain elg1, hits give low values 0.999 | S. cerevisiae deletion strains, locus YOR184W, strain ser1, hits give low values 0.974 | S. cerevisiae deletion strains, locus YOR231W, strain MKK1, hits give low values 1.06 | S. cerevisiae deletion strains, locus YOR265W, strain rbl2, hits give low values 1.01 | S. cerevisiae deletion strains, locus YOR270C, strain vph1, hits give low values 1.01 | S. cerevisiae deletion strains, locus YOR290C, strain snf2, hits give low values 1.01 | S. cerevisiae deletion strains, locus YOR316C, strain cot1, hits give low values 0.985 | S. cerevisiae deletion strains, locus YPL051W, strain arl3, hits give low values 1 | S. cerevisiae deletion strains, locus YPL078C, strain atp4, hits give low values 1 | S. cerevisiae deletion strains, locus YPL106C, strain sse1, hits give low values 1.01 | S. cerevisiae deletion strains, locus YPL240C, strain hsp82, hits give low values 0.997 | S. cerevisiae deletion strains, locus YPL241C, strain CIN2, hits give low values 0.987 | S. cerevisiae deletion strains, locus YPL256C, strain CLN2, hits give low values 1.02 | S. cerevisiae deletion strains, locus YPR119W, strain clb2, hits give low values 0.996 | S. cerevisiae deletion strains, locus YPR141C, strain kar3, hits give low values 0.994 | S. cerevisiae deletion strains, locus YPR163C, strain tif3, hits give low values 0.991 | S. cerevisiae deletion strains, locus YPR167C, strain met16, hits give low values 0.987 | S. cerevisiae deletion strains, strain wtn01, hits give low values 0.983 | S. cerevisiae strains, strain wild type, hits give low values 0.998
